# Test results from PubChem BioAssay AID485275 (NMMLSC, 2010).
# Among all 330,000 compounds or so, about 1,400 (0.42%) were called active.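 The calls were made as follows: active = plate passing quality check with inhibition over a set limit, or well fluorescence over plate mean plus 4 SD; inactive = the rest.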 The list comes from a sample in which actives are over-represented; it also holds similar structures and randomly drawn compounds.
# Experiment: inhibitors of Candida efflux pumps in yeast, primary screen, S. cerevisiae, Nile Red, multiplex (AID 485275);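 also: Nile Red retained in pooled yeast measured as flow cytometry median fluorescence; 0% = buffer negative control and 100% = Enniatin B positive control; higher means more Nile Red kept so more efflux inhibition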
# Conditions: S. cerevisiae Candida pump triplex, at 10 µM, hits give high values
row,Structure (SMILES),inhibition
1,COc1ccc(Cc2nnc(SCC(=O)Nc3ccc(C)c(C)c3)o2)cc1OC,-0.04% (inactive)
2,CCCc1nc(N2CCN(C)CC2)c2sc(=S)n(-c3ccccc3)c2n1,0.75% (active)
3,CCC(=O)Nc1ccc(S(=O)(=O)Nc2c(NC)c3ccccc3oc2=O)cc1,0.02% (inactive)
4,Cn1nnnc1SCC(=O)Nc1ccccc1C(=O)NC1CC1,0% (inactive)
5,COc1cccc(N(CC(=O)NC2CCCC2)C(=O)Cn2nnc(-c3ccc(C)o3)n2)c1,-0.2% (inactive)
6,CCOC(=O)CNC(=O)/C=C/c1c(Cl)cccc1Cl,-1.16% (inactive)
7,CCOc1ccc(NC(=O)CN(C)C(=O)COc2cccc(CC)c2)cc1OCC,0.06% (inactive)
8,CC1CC(=NNC(=O)C2COc3ccccc3O2)CC(C)(C)C1 (stereo not given),-0.31% (inactive)
9,O=C(/C=C/c1c(Cl)cccc1Cl)NCc1ccccc1,24.9% (active)
10,CC(C)n1c(COc2ccccc2)nc2ccccc21,0.39% (inactive)
11,CC1CCCC(N2CCN(C(=O)c3ccc(F)cc3)CC2)C1 (stereo not given),-0.1% (inactive)
12,Cc1cccc(NC(=O)COc2ccccc2C)n1,1.07% (active)
13,C/C(N)=C(/C#N)C(=O)COC(=O)c1cc(-c2ccc(C)cc2)nc2ccccc12,-0.3% (inactive)
14,Cc1nn(C)cc1C(=O)c1ccccc1,-0.06% (inactive)
15,O=C(CN1C(=O)c2cccnc2Oc2ccc(Cl)cc21)NCCc1ccccc1,-0.23% (inactive)
16,COc1ccccc1CNC(=O)C1CCN(S(=O)(=O)c2ccc3c(c2)CC(C)N3C(=O)C2CC2)CC1 (stereo not given),0.09% (inactive)
17,O=C(CN1C(=O)C2C3CCC(C3)C2C1=O)Oc1ccc2ccccc2c1 (stereo not given),5.45% (active)
18,COc1ccccc1-c1sc2ccccc2c1-c1ccc(C(C)=O)cc1,-0.1% (inactive)
19,O=C(/C=C/c1ccc([N+](=O)[O-])cc1)NCCSCc1ccco1,0.15% (inactive)
20,O=C(Cn1c(-c2cscn2)nc2ccccc21)Nc1ccc(Cl)cc1,-0.15% (inactive)
21,CN1CCN(Cc2c(C(=O)N3CCc4ccccc4C3)nc3ccc(Cl)cn23)CC1,0.16% (inactive)
22,COc1ccc(CNc2ccc3c(c2)CCC3)cc1OC,0% (inactive)
23,Cc1ccc2[nH]c3c(=O)n(CC(=O)NCCc4ccc(Cl)cc4)ncc3c2c1,0.66% (active)

row,Structure (SMILES),inhibition
1,Cc1ccc(C(=O)NCC(=O)OCc2nnc(-c3ccccc3)o2)cc1,0.08% (inactive)
2,COc1ccc(N(CC(=O)NCC2CCCO2)C(=O)CCC(=O)Nc2nccs2)c(OC)c1 (stereo not given),0.02% (inactive)
3,O=C(CNCc1ccc(F)cc1)Nc1ccccc1-c1ccccc1,-0.07% (inactive)
4,Cc1ccc(N=C2NC(=O)/C(=C/C=C/c3ccco3)S2)cc1C,2.76% (active)
5,O=C(N/N=C\c1cc2c(cc1Cl)OCO2)c1ccc(Br)s1,0.06% (inactive)
6,Cc1cccc(N2CCN(C(=O)CCS(=O)(=O)c3ccc4c(c3)NC(=O)C(C)S4)CC2)c1C (stereo not given),-0.07% (inactive)
7,COc1cccc(CNS(=O)(=O)c2csc(C(N)=O)c2)c1,-0.01% (inactive)
8,CC(C)c1nnc(NC(=O)C2CCCN2S(=O)(=O)c2ccc(Cl)cc2)s1 (stereo not given),-0.16% (inactive)
9,N#Cc1ccc(CN2CCN(CC(=O)Nc3ccccc3C(=O)NC3CC3)CC2)cc1,0.14% (inactive)
10,CCOC(=O)c1c(NC(=O)C2(C)Cc3ccccc3C(=O)O2)sc2c1CCCC2 (stereo not given),0.15% (inactive)
11,Cc1ccc(C(=O)Nc2nc3ccc(Cl)cc3s2)o1,-0.17% (inactive)
12,CC1(C)Cc2c(cnn2-c2cccc(F)c2)C(NC(=O)c2cc[n+]([O-])cc2)C1 (stereo not given),0.12% (inactive)
13,Cc1nc2c(C(=O)NCc3ccc4c(c3)OCO4)c[nH]n2c(=O)c1Cc1ccccc1F,0.63% (active)
14,O=C(CNC(=O)c1ccccc1)NCC(=O)OCc1ccc(Cl)cc1,0.03% (inactive)
15,Cc1cc(C)c2[nH]c(=O)c(C(c3nnnn3Cc3ccc4c(c3)OCO4)N3CCCC3)cc2c1 (stereo not given),1.06% (active)
16,Cc1ccc(C(=O)NCC(c2cccs2)N(C)C)cc1S(=O)(=O)N1CCOCC1 (stereo not given),0.37% (inactive)
17,CCn1c(SCC(=O)NC2CC2)nnc1-c1ccccn1,-0.04% (inactive)
18,COc1ccc(S(=O)(=O)N2CCOC2CNC(=O)C(=O)NCc2ccc(F)cc2)cc1 (stereo not given),5.66% (active)
19,CN1CCN(S(=O)(=O)c2ccc(NC(=S)NC(=O)C3CC3)cc2)CC1,10.2% (active)
20,Cc1cccc(NC(=O)COc2ccc(Br)cc2C)n1,-0.04% (inactive)
21,COc1ccc(-c2sc3ccccc3c2-c2ccc(OCCN3CCOCC3)cc2)cc1,0.31% (inactive)
22,CCc1ccc(NC(=O)Cn2ncn3c(cc4ccccc43)c2=O)cc1,0.97% (active)
23,COc1cc(CNc2ncn[nH]2)ccc1OCc1ccccc1C,0.06% (inactive)

row,Structure (SMILES),inhibition
1,c1cnc(Nc2nc(-c3ccc4ccccc4c3)cs2)nc1,0.79% (active)
2,Cc1cccc(CCNC(=O)Cn2ncc3c([nH]c4ccc(C)cc43)c2=O)c1,0.33% (inactive)
3,O=C(COC(=O)COc1cc(Cl)c(Cl)cc1Cl)NC1CC1,0.12% (inactive)
4,[2H]C(CCOS(N)(=O)=O)c1ccccc1 (stereo not given),-0.09% (inactive)
5,COCCOC1CCN(C(=O)c2ccc(OC)c(OC3CCN(C(C)C)CC3)c2)CC1,-0.1% (inactive)
6,O=C(NCCC1CCCCN1S(=O)(=O)c1cccs1)C(=O)Nc1ccc(F)cc1F (stereo not given),0.02% (inactive)
7,CC(C)C(=O)N1CCC2(CC1)Oc1ccc(F)cc1C(=O)C21CC(c2ccccc2)=NO1 (stereo not given),78.3% (active)
8,NC(=O)c1oc2ccccc2c1NC(=O)Cc1ccccc1,0.32% (inactive)
9,O=c1[nH]c2ccccc2n2c(-c3ccccc3)nnc12,0.01% (inactive)
10,O=C(COc1ccccc1F)NNC(=O)c1cc(Br)ccc1Cl,0.03% (inactive)
11,CC(=O)N1CCN(CC(C)(C)NS(=O)(=O)c2ccc(C)cc2)CC1,0.16% (inactive)
12,NC(=O)C1CCN(CC(O)CSc2ccc(F)cc2)CC1 (stereo not given),-0.06% (inactive)
13,CCOc1ccc(CCNC(=O)Nc2ccccc2)cc1OCC,-0.23% (inactive)
14,CCOC(=O)c1c(N=CN(C)C)c(C#N)c2n1CCCC2,-0.18% (inactive)
15,Cn1c(N)c(C(=O)COC(=O)COc2ccc(Cl)cc2)c(=O)n(C)c1=O,0% (inactive)
16,Cc1cc(C)cc(NC(=O)C(OC(=O)c2ccc(O)cc2)c2ccccc2)c1 (stereo not given),0.91% (active)
17,Cc1ccc(S(=O)(=O)N2CC(C)N(S(C)(=O)=O)C2)cc1 (stereo not given),-0.07% (inactive)
18,Cc1cccc(OCCC(=O)OCc2csc(CC(=O)Nc3ccccc3C)n2)c1,0.08% (inactive)
19,CCCc1nnc(SCC(=O)Nc2ccc(C(=O)OCC)cc2)o1,2.83% (active)
20,COc1ccc(C(=O)C2CCCN(Cc3cccn3-c3ccccn3)C2)c(C)c1 (stereo not given),0.98% (active)
21,Cc1nnc(SCC(=O)NC(=O)NC2CCCC2)n1N,0.12% (inactive)
22,Cc1ccc2c(C)c(C(=O)N(C)Cc3ccncn3)oc2c1C,1.25% (inactive)
23,O=C(NCC1CCCO1)c1ccccc1-c1nc(-c2ccccc2Cl)no1 (stereo not given),-0.05% (inactive)

row,Structure (SMILES),inhibition
1,CC1CCCCC1NC(=O)c1cn(C)c2ccc(S(=O)(=O)N3CCOCC3)cc2c1=O (stereo not given),-0.14% (inactive)
2,Nc1nc(O)c(CC(=O)O)s1,0.36% (inactive)
3,O=C(Cc1ccc(Br)cc1)NCCN1CCOCC1,-0.17% (inactive)
4,Cc1c(CCOC(=O)CC23CC4CC(CC(C)(C4)C2)C3)sc[n+]1Cc1ccc([N+](=O)[O-])cc1,0.61% (active)
5,CCCn1nc(C(=O)NNC(=O)CCOc2ccccc2OCC)c2ccccc2c1=O,-0.08% (inactive)
6,Cn1c(=O)c2c(nc(N3CCCCCC3)n2CC(O)COc2ccc(Cl)cc2)n(C)c1=O (stereo not given),0.11% (inactive)
7,Nc1ccc2nc3c(=O)[nH]c(=S)[nH]c3nc2c1,0.97% (active)
8,N#Cc1c(-c2ccccc2)nc(SCc2ccc([N+](=O)[O-])cc2)[nH]c1=O,-0.1% (inactive)
9,CN(c1ccccc1)c1ccc(/C=c2\s/c(=C(/C#N)C(=O)C(C)(C)C)n(Cc3ccco3)c2=O)cc1,7.32% (active)
10,C/C(N)=C(/C#N)C(=O)COC(=O)c1cc(-c2cccc(Br)c2)nc2ccccc12,37.8% (active)
11,COCCNC(=O)c1ccc2c(c1)ncn2-c1ccc(C)c(Cl)c1,0.09% (inactive)
12,COc1ccc(/C=C(\C#N)c2c[nH]c3ccccc23)cc1,0.35% (inactive)
13,CC1CCN(C(=O)CCc2nnc3ccc(NCc4ccco4)nn23)CC1,0.1% (inactive)
14,O=C(O)c1cc(Cl)c(Cl)cc1C(=O)Nc1cccc2ncccc12,-0.06% (inactive)
15,Cn1nc(C(C)(C)C)c(NC(=O)c2sccc2Cl)c1C(C)(C)C,0.22% (inactive)
16,Fc1ccccc1/C=N/n1c(-c2cccnc2)n[nH]c1=S,-0.01% (inactive)
17,Cc1cc(N(C)C)cc(C)[n+]1[O-],-0.18% (inactive)
18,COc1ccc(OC)c(-n2nnnc2SCC(=O)Nc2cc(C)ccc2OC)c1,-0.01% (inactive)
19,O=C1CCN(CCc2ccccc2)CCN1CCOc1ccccc1,-0.09% (inactive)
20,CC(C)N(c1ccccc1)c1ncnc(NCCC(=O)O)c1[N+](=O)[O-],0.29% (inactive)
21,CCN1CCN(c2ccc(S(=O)(=O)N3CCCCC3)cc2NC(=O)Cc2c(Cl)cccc2Cl)CC1,-0.36% (inactive)
